Most compounds without a hit are left out; they make up all but 3.8% or so of the library.
p-CIP stab down = p/CIP-EGFP fusion destabilizers, primary screen, fluorescence, F442A cells; 290,000 compounds, 0.01% hits; decrease of EGFP signal, % at 10 µM; 16 h;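 active means EGFP signal decrease of at least 30% at 10 µM or well 3 SD below plate mean, unless failing retest; inactive means the rest, including hits failing retest or dose response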
Target sequence (Q05BA5 1-1403): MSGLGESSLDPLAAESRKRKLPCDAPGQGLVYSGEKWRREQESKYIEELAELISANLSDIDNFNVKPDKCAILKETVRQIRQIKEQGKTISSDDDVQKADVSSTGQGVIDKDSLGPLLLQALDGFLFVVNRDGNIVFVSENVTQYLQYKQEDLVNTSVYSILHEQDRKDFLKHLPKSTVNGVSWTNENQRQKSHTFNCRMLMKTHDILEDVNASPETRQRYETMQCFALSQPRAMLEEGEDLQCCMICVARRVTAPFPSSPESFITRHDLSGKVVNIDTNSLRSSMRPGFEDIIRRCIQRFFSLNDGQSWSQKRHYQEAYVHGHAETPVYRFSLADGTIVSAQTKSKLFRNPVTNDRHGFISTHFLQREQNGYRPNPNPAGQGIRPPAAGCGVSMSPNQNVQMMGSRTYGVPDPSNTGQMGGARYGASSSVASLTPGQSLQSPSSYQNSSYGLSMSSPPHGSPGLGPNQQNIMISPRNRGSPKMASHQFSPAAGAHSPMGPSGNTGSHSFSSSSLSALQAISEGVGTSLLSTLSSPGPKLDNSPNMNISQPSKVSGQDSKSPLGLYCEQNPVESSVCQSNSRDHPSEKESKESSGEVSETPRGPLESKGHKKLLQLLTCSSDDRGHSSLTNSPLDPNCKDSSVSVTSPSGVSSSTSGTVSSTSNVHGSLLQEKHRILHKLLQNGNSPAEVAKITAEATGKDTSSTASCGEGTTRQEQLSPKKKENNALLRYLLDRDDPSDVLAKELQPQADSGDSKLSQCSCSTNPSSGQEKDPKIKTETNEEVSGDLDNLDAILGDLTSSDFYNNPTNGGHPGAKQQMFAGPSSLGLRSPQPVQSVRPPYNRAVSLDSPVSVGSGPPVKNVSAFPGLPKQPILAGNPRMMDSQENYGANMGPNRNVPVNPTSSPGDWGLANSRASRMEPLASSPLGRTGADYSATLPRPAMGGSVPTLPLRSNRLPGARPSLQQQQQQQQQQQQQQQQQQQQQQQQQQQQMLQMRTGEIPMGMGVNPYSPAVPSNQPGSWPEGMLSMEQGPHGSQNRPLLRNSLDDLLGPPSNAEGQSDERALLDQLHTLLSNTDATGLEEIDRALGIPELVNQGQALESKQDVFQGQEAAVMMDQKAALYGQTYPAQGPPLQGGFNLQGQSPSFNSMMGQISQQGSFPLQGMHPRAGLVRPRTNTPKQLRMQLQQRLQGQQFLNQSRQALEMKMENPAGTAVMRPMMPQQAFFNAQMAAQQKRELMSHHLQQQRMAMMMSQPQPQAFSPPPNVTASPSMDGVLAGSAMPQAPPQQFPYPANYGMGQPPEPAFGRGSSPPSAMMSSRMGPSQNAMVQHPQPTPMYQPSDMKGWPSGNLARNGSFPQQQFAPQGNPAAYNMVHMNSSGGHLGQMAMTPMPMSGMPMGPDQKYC
Hsp70 activator = Hsp70 transcriptional activators, primary screen, cell-based, HeLa, Hsp70 promoter luciferase, luminescence, 10 µM; HeLa Hsp70 promoter luciferase reporter; scaled: vehicle 0, proteasome-inhibitor control 100%; activation, % at 10 µM; 200,000 compounds, 0.04% hits;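 active means activation above the mean across all tested compounds plus 3 SD, cutoff set per campaign, cut at about 5.5% in these data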
HSF-1 act = HSF-1 activators, primary screen, NIH3T3-HGL cells, MG132 stress, luminescence, single point; NIH3T3-HGL HSF-1 luciferase reporter, 8 h; 100% = twice DMSO control signal; 300,000 compounds, 1.7% hits; activation, % at 9 µM;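 active means mean replicate activation of at least 50% with a set share of replicates each reaching 50%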
HSF1 inhib = HSF1 inhibitors in luciferase reporter cells, primary screen, cell-based, NIH3T3, luminescence; NIH3T3-HGL HSE-luciferase, MG132-induced, luminescence 8 h; stronger effect = lower value; 300,000 compounds, 0.77% hits; activity change, negative = inhibition, % at 7.5 µM (by protocol);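 active means more than half of replicate wells show activity change below -50%, luminescence cut by over half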;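 further: luciferase reports HSF-1 transcriptional activity via heat shock element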
HSP90 refold inh = HSP90 inhibitors, primary screen, cell lysate, luminescence; Rabbit reticulocyte lysate, luciferase refolding luminescence, 3 h; inhibition, % at 5.6 µM; 290,000 compounds, 0.91% hits; AID 1789, 2009; Heat shock protein HSP 90 (rabbit reticulocyte lysate; luciferase refolding);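 active means inhibition above the screen-wide mean plus 3 SD, computed separately per campaign, cut at about 16% in these data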;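 further: inhibitors lower the luminescence because luciferase stays unfolded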
NALP1 yeast inh = NALP1 inflammasome inhibitors in reconstituted yeast, colorimetric, S. cerevisiae, triplicate retest; S. cerevisiae NALP1/ASC/caspase-1 growth, X-gal OD620, 72 h; inhibition, % at 10 µM; 280,000 compounds, 0.61% hits; AID 2071, 2009; in the data active means inhibition mostly above about 24%, no sharp cut-off; inactive means mostly below about 32%
Numbers stand for hits.

`CC1CCN(CC(=O)Nc2ccc(N3CCCCCC3)cc2)CC1` gave p-CIP stab down inactive, Hsp70 activator inactive, HSF-1 act inactive, HSF1 inhib inactive, HSP90 refold inh inactive and NALP1 yeast inh inactive.
`CCC(C(=O)Nc1ccccn1)c1ccccc1` (configuration not stated) gave HSF-1 act inactive and HSF1 inhib inactive.
C=CCNC(=O)c1ccc(-n2cccc2)cc1 was read as p-CIP stab down inactive, Hsp70 activator inactive, HSF-1 act inactive, HSF1 inhib inactive, HSP90 refold inh inactive and NALP1 yeast inh inactive.
Cc1cc(Cl)c(OCCCn2ccnc2)c(Br)c1 was read as p-CIP stab down inactive, Hsp70 activator inactive, HSF-1 act inactive, HSF1 inhib inactive, HSP90 refold inh inactive and NALP1 yeast inh 50.
Screening O=C(CSC1=NCCS1)Nc1ccc(F)cc1 returned p-CIP stab down inactive, Hsp70 activator inactive, HSF-1 act inactive, HSF1 inhib inactive, HSP90 refold inh inactive and NALP1 yeast inh inactive.
`CCC(CC)c1nnc(NC(=O)CSCC(=O)Nc2cc(C)on2)s1` gave HSF-1 act inactive and HSF1 inhib inactive.
Screening CCCN1CCN(S(=O)(=O)c2cn(C)nc2C)CC1 returned p-CIP stab down inactive, HSF-1 act inactive, HSF1 inhib inactive, HSP90 refold inh inactive and NALP1 yeast inh inactive.
For Cc1ccc(S(=O)(=O)c2c(N)n(-c3ccccc3)c3nc4ccccc4nc23)cc1 the results were p-CIP stab down inactive, Hsp70 activator inactive, HSF-1 act 66, HSF1 inhib inactive, HSP90 refold inh inactive and NALP1 yeast inh inactive.
O=C(COC(=O)c1ccc(S(=O)(=O)N2CCCC2)cc1)Nc1ccc(F)cc1F was read as p-CIP stab down inactive, Hsp70 activator inactive, HSF-1 act inactive, HSF1 inhib inactive, HSP90 refold inh inactive and NALP1 yeast inh inactive.
`O=C(Nc1cccc(Cl)c1N1CCCCC1)c1ccc2c(c1)OCCO2` gave p-CIP stab down inactive, Hsp70 activator inactive, HSF-1 act inactive, HSF1 inhib inactive, HSP90 refold inh inactive and NALP1 yeast inh inactive.
`Cc1cccc(N2C(=O)CS/C2=N\NC(=O)c2ccc(Br)cc2)c1C` gave p-CIP stab down inactive, Hsp70 activator inactive, HSF-1 act inactive, HSF1 inhib -72, HSP90 refold inh inactive and NALP1 yeast inh inactive.
Cc1ccc(-c2nc(SC(C)C(=O)N3CCCC3)n[nH]2)cc1 (configuration not stated) was read as HSF-1 act inactive and HSF1 inhib inactive.
O=C(CCCCCn1nnc2ccccc2c1=O)Nc1ccccc1Cl was read as p-CIP stab down inactive, HSF-1 act inactive, HSF1 inhib inactive, HSP90 refold inh inactive and NALP1 yeast inh inactive.
COc1ccc(/C=N/NC(=O)OC(C)(C)C)cc1OC was read as p-CIP stab down inactive, Hsp70 activator inactive, HSF-1 act inactive, HSF1 inhib inactive, HSP90 refold inh inactive and NALP1 yeast inh inactive.
For Cc1ccc(CN(C)C(=O)c2cc(COc3ccc(F)cc3Cl)on2)o1 the results were p-CIP stab down inactive, Hsp70 activator inactive, HSF-1 act 54, HSF1 inhib inactive, HSP90 refold inh inactive and NALP1 yeast inh inactive.
CC(C)(C)NCC(=O)c1c[nH]c2ccccc12 was read as p-CIP stab down inactive, Hsp70 activator inactive, HSF-1 act inactive, HSF1 inhib inactive, HSP90 refold inh inactive and NALP1 yeast inh 30.
For Cc1cc(C)c(O)c(NC(=S)NC(=O)Cc2ccccc2)c1 the results were p-CIP stab down inactive, HSF-1 act inactive, HSF1 inhib inactive, HSP90 refold inh inactive and NALP1 yeast inh inactive.
Screening O=C(CCN1C(=O)[C@@H]2Cc3ccccc3CN2C1=O)N[C@@H](C(=O)O)c1ccccc1 returned p-CIP stab down inactive, HSF-1 act inactive, HSF1 inhib inactive, HSP90 refold inh inactive and NALP1 yeast inh inactive.
`O=C(NC(=S)Nc1cccnc1)c1cc2ccccc2o1` gave p-CIP stab down inactive, Hsp70 activator inactive, HSF-1 act 59, HSF1 inhib inactive, HSP90 refold inh inactive and NALP1 yeast inh 47.
Screening CC(C)c1ccc(NC(=O)COc2ccc(F)cc2C(=O)c2cnn(-c3ccccc3)c2)cc1 returned p-CIP stab down inactive, Hsp70 activator inactive, HSF-1 act 60, HSF1 inhib inactive, HSP90 refold inh inactive and NALP1 yeast inh inactive.
Screening CC(C)NC(=O)c1ccccc1NC(=O)CCS(=O)(=O)Cc1ccccc1 returned p-CIP stab down inactive, Hsp70 activator inactive, HSF-1 act inactive, HSF1 inhib inactive, HSP90 refold inh inactive and NALP1 yeast inh inactive.
For CCCCNc1nc(-c2ccccc2)c(C(=O)OCC)cc1C#N the results were p-CIP stab down inactive, Hsp70 activator inactive, HSF-1 act inactive, HSF1 inhib inactive, HSP90 refold inh inactive and NALP1 yeast inh 44.
Screening O=C(NC1CC1)c1cc2cc(Br)ccc2s1 returned p-CIP stab down inactive, HSF-1 act inactive, HSF1 inhib inactive, HSP90 refold inh inactive and NALP1 yeast inh 29.9.
For C=CCNC(=O)c1ccc2nc(Cc3ccc(OC)cc3)oc2c1 the results were HSF-1 act 78, HSF1 inhib inactive and HSP90 refold inh inactive.
For Cc1cc(C)n2nc(-c3ccc(Br)cc3)cc2n1 the results were p-CIP stab down inactive, HSF-1 act 51.6, HSF1 inhib inactive, HSP90 refold inh inactive and NALP1 yeast inh inactive.
Screening CCOc1ccccc1N1CCN(S(=O)(=O)c2ccc(F)c(F)c2)CC1 returned p-CIP stab down inactive, Hsp70 activator inactive, HSF-1 act inactive, HSF1 inhib inactive, HSP90 refold inh inactive and NALP1 yeast inh 40.
For CCN1C(=O)[C@H]2[C@@H](c3ccc(-c4cccc(Cl)c4)c(OC)c3)N[C@@](CC(C)C)(C(=O)OC)[C@H]2C1=O the results were HSF-1 act inactive and HSF1 inhib inactive.
`Cc1ccc(N(C(C)C(=O)O)S(=O)(=O)c2c(C)[nH]c(=O)[nH]c2=O)cc1` (configuration not stated) gave p-CIP stab down inactive, HSF-1 act inactive, HSF1 inhib inactive and NALP1 yeast inh 42.
O=C(CSc1nc2ccccc2c(=O)n1CCCN1CCOCC1)NC12CC3CC(CC(C3)C1)C2 was read as p-CIP stab down inactive, Hsp70 activator inactive, HSF-1 act inactive, HSF1 inhib inactive, HSP90 refold inh inactive and NALP1 yeast inh 34.5.
`Cc1oc(-c2ccc(Cl)cc2)nc1CN1CCCC(C(=O)NC2CC2)C1` (configuration not stated) gave p-CIP stab down inactive, HSF-1 act inactive, HSF1 inhib inactive, HSP90 refold inh inactive and NALP1 yeast inh inactive.
